# Screening results: PubChem, National Center for Advancing Translational Sciences (NCATS)
# KDM5B inh – inhibitors of human KDM5B histone demethylase; Potency, µM (top dose mostly 57.7 µM), actives largely listed as inhibitors; Q9UGL1; KDM5B demethylase, FDH-coupled NADH fluorescence (FDH is formaldehyde dehydrogenase); 220,000 compounds, 2.6% hits; active means well fitted inhibition curve with a large enough effect; inconclusive means small, poorly fitted or top-dose-only effect; inactive means no such curve, though single readings can be large or run the other way; further: nearly all actives have a fitted effect of over 70% in size
#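 Measured: NADH fluorescence change, 30 min, RT. System: KDM5BΔAP 200 nM final, H3K4me3 peptide, α-KG, Fe(II), ascorbate, NAD⁺ plus FDH, pH 7.5 HEPES. Compounds: titrated, 10 min pre-incubation with enzyme.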
# IP6K1 inhibitor – blocks human inositol hexakisphosphate kinase 1; IP6K1 kinase, ADP-Glo luminescence, 2 h; hits give low values; AID 1645851; 140,000 compounds, 0.81% hits; activity change, % (series mostly up to about 58 µM); Q92551; in the data active means activity change below about -25%
#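 ADP-Glo luminescence measures ADP made by human IP6K1 during a 2 h RT reaction with ATP/IP6 (mix at 1.3 mM/130 uM); top library doses 57.5 and 19.1 uM final.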
# Hits are given with their value; 0 = inactive; ? = inconclusive; - = not tested or not shown; ! = not confirmed by another sample. Most compounds without a hit are left out; they make up all but 2.7% or so of the library.
SMILES,KDM5B inh,IP6K1 inhibitor
O=C(Nc1cccc(Br)c1)C1CCN(c2cc(C(F)(F)F)ncn2)CC1,0,0
O=C(NC1CCCC1)NC1CCN(C(=O)c2ccc(-c3cccs3)cc2)CC1,-,0
COCc1cc(C)nc2sc3c(c12)NC(c1ccc(O)c(OC)c1)N(c1ccccc1)C3=O (stereo unspecified),?,0
CCCc1noc(-c2ccn3c(CNC(=O)Cc4ccccc4Cl)nnc3c2)n1,14µM,0
CCn1cc(S(=O)(=O)NCC2Cn3cccc3CN2Cc2ccccc2)cn1 (stereo unspecified),28µM,0
Cn1c(=O)c2ccnn2c2ccc(C(=O)NCC3CCN(Cc4ccccc4F)CC3)cc21,32µM,0
CN1CCN(c2cc(=O)c3ccnc(Nc4ccccn4)c3o2)CC1,?,0
CC(=O)N1CCN(c2cc(-c3noc([C@@H]4CCCN4Cc4ccc(N(C)C)cc4)n3)ccn2)CC1,28.2µM,0
COc1ccccc1C(=O)N[C@@H]1CN(Cc2ccncc2)C[C@H]1CN(C)C,22µM,0
CN(C)C[C@@H]1CN(Cc2ccncc2)C[C@H]1N,18µM,0
O=C1NC2(CCCN(Cc3ccccc3C(F)(F)F)C2)COc2ccccc21 (stereo unspecified),35µM,0
Cc1cccc(NC(=O)c2cc3n(n2)CC(c2ccc4c(c2)OCO4)OC3)c1 (stereo unspecified),?,0
Cn1nccc1C(=O)N1CCCC(c2nn[nH]n2)C1 (stereo unspecified),?,0
Cc1noc(C)c1-c1cnc2[nH]cc(CC(N)=O)c2c1,32µM,0
CCCNC(=O)N1CCC(Cc2noc(C3CC3)n2)C1 (stereo unspecified),-,0
COc1cc(-c2cc(OC)c3c(C)oc(C)c3c(=O)c2)ccc1OC(=O)c1ccc(C)cc1,?,0
COc1ccc(CN(C)C(=O)Cn2nnnc2CN2CCOCC2)c2cccnc12,22.4µM,0
Cc1nn(C)c(C)c1C(=O)N[C@@H]1CN(c2ncccn2)C[C@H]1CO,20µM,0
CC(C)C[C@@H](NC(=O)Nc1cccc(Cl)c1)C(=O)O,0,-
Cc1nc(SC(C)C(=O)NCCC2=CCCCC2)nc(C)c1C (stereo unspecified),0,-
Cc1ccc(NC(=O)CCNc2cnc3cnccn23)cc1F,22.4µM,0
COc1ccc(-c2cnc(NC(=O)Cc3ccc(F)cc3)c3c2CCO3)cn1,?,0
O=C(NCCn1ccn2nc(-c3ccc(F)cc3)cc2c1=O)c1ccc2[nH]ccc2c1,?,0
Cc1noc(-c2ccn3c(CNC(=O)c4ccco4)nnc3c2)n1,28µM,0
Fc1cc(F)cc(Cc2nc3nccc(-c4ccncc4)n3n2)c1,0,0
SMILES,KDM5B inh,IP6K1 inhibitor
O=C(NCc1ccccc1)c1ccc2nccn2c1,-,0
Cc1ccc(CNC(=O)c2cc3cc(C)ccc3[nH]2)cc1,0,-
CCOC(=O)N1CCN(Cc2nc3cc(NC(=O)COc4ccccc4C)ccc3n2C)CC1,0,-
COCC(=O)N1CC[C@@H](CC(=O)O)[C@@H](CC2=NCCc3cc(OC)ccc32)C1,?,0
CC(C)c1cc(C(=O)N[C@@H]2COCC[C@@H]2Oc2cccc(F)c2)nc(N)n1,28µM,0
Cc1cc(C(=O)OCCOc2ccccc2C)c2ccccc2n1,0,-
CCCc1c(C(=O)OCC)[nH]c2c1C(=O)CC(c1ccc(N(C)C)cc1)C2 (stereo unspecified),0,-
Cc1c(Cl)c(CSc2nccn2C)nc2ccccc12,0,-
O=C(NCc1ccc(F)cc1)c1nc(-c2ccccc2)c2cnccn12,79.4µM,0
CNC(=O)c1ccc2cc[nH]c2n1,0,0
CC(=O)N(C)C1CCCc2ccccc21 (stereo unspecified),0,0
O=C(c1ccccc1)N1CCC2(C1)C(=O)Nc1ccccc12 (stereo unspecified),0,0
COc1cc(NC(=O)c2cc3n(n2)CC(c2ccc(Br)cc2)OC3)cc(OC)c1OC (stereo unspecified),32µM,0
Cc1[nH]cnc1CN1CCNc2cc(-c3ccccc3)ncc2C1,32µM,0
COc1ccc(-c2noc([C@@H]3CCCN3C(=O)c3ccc(C)c(C)c3)n2)cc1,0,0
CC(C)(C)OC(=O)N1CC(Nc2cccc(Oc3ccccc3)c2)C1,?,0
O=C(NC1CCNCC1)c1cc(C2CC2)nc2onc(C3CCCN3)c12 (stereo unspecified),79.4µM,0
COc1ccc(C(=O)N2CCCN(c3nnc4ccccn34)CC2)cc1F,25µM,0
O=C(CSc1nnc(-c2cccnc2)n1C1CC1)c1cc2ccccc2o1,0,-
COc1ccc(S(=O)(=O)c2cnc(SCC(=O)Nc3cc(F)ccc3C)[nH]c2=O)cc1Cl,0,0
CN(Cc1ccco1)C(=O)c1cccc(S(=O)(=O)N2CCCCC2)c1,0,-
COc1ncc(-c2cc(C(=O)NCc3cnn(C)c3)c3c(c2)N(C)CCO3)cn1,0,0
Cc1cnc2c(S(=O)(=O)N(CC(N)=O)C3CCCC3)cccc2c1,0,-
COCCN1C(=O)CO[C@H]2CN(c3ncccn3)C[C@H]21,35µM,0
Fc1ccc(Cc2nc3nccc(-c4ccncc4)n3n2)cc1,0,0
SMILES,KDM5B inh,IP6K1 inhibitor
O=C(c1ccc2cc[nH]c2c1)N1CCc2c(nc3cc(-c4ccccc4)[nH]n3c2=O)C1,28µM,0
CCc1[nH]ncc1C(=O)N[C@H]1CC[C@H](Nc2nccc(-c3ccccn3)n2)C1,13µM,0
Cc1ccc(NC(=O)C2=Cc3sc4c(c3CS2)CCCC4)cc1C,0,-
CSc1ccc(-c2cccc(CN3CCC(N[S+](=O)([O-])c4ccccc4)CC3)c2)cc1,-,0
N[C@@H](CO)c1nc(C2CCOCC2)nn1-c1ccccc1F,25µM,0
CC(C)(C)OCC(O)CN1CCC(=O)N(Cc2ccccc2)Cc2cc3c(cc21)OCO3 (stereo unspecified),-,0
N#Cc1ccccc1CNc1ccc(F)cc1Cl,0,-
O=C(CCn1nnc2ccccc21)OCC(=O)c1ccc2c(c1)OCCO2,0,-
O=C(Nc1ccc2nc(SCc3ccc(Br)cc3)sc2c1)C1CCCCC1,0,-
CC(C)Oc1ccc(CNC(=O)C2Cn3cccc3C(=O)N2Cc2ccccc2)cc1 (stereo unspecified),0,0
CNC(C)c1ccc(Oc2ccccc2)cc1 (stereo unspecified),0,0
CC(=O)N1CCN(Cc2nnc(C(C)(C)C)o2)CC1,0,-
O=C(NCCn1ccn2nc(-c3ccc(F)cc3)cc2c1=O)c1cccc2[nH]ccc12,28.2µM,0
CN1Cc2cccn2CC1CNC(=O)NC1CCCCC1 (stereo unspecified),28µM,0
O=c1oc2ccccc2c(NCc2ccccc2)c1NS(=O)(=O)c1cc(F)ccc1F,0,-
CCOc1ccccc1C(=O)NCc1nnc2c(-c3nc(C4CC4)no3)cccn12,0,0
Cc1cc(CNC(=O)CC2C=CS(=O)(=O)C2)c2[nH]c(-c3ccccc3)c(C)c2c1 (stereo unspecified),28.2µM,0
Cc1ccc(C(NC(=O)Cc2n[nH]c(=O)c3ccccc23)c2ccccc2)cc1 (stereo unspecified),0,-
COc1ccccc1CC(=O)NCc1nnc2cc(-c3nc(C(C)C)no3)ccn12,?,0
Cc1noc(-c2ccn3c(CNC(=O)c4cc(F)ccc4F)nnc3c2)n1,?,0
